Test results published in paper PMC7862700, “An all-to-all approach to the identification of sequence-specific readers for epigenetic DNA modifications on cytosine”.

What was measured:
Test in all cases: DAPPL (digital affinity profiling via proximity ligation, sequencing); 10 mM Tris-HCl pH 7.5, 50 mM NaCl, 1 mM DTT, 4% glycerol, room temperature, 30 min; GST-TFs on glutathione beads, 16-mer random dsDNA library, 0.1% formaldehyde crosslink after washing; high values mean tight binding
[1] = molecular target: T1, FEV (Homo sapiens, UniProt Q99581 1-238); settings: protein: recombinant; tags: N-terminal GST; dsDNA, one strand shown
T1 sequence: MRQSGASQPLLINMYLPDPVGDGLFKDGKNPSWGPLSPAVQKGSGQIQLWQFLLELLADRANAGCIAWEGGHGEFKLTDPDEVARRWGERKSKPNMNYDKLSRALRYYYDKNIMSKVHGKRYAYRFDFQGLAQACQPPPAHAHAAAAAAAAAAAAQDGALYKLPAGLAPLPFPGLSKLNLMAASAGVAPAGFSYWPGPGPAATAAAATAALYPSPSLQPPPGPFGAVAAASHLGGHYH
How it was run: (§1)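 Pools of DNA-barcoded human transcription factors, expressed in yeast as GST fusions on glutathione beads and combined with a tag-only sample, were incubated with 200 nmole of a 16-mer random double-stranded DNA library. Incubation took 30 min at room temperature in Tris/NaCl/DTT/glycerol buffer and was followed by washing, 0.1% formaldehyde crosslinking, proximity ligation (BsaI/T4 ligase, 1 h, 37 °C), PCR amplification and sequencing on an Illumina NextSeq500. Binding signal is the ratio of a hexamer's read frequency for a factor to its frequency for the tag-only sample.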

[2] = molecular target: ETV5 (Homo sapiens, UniProt P41161 1-510); settings: protein: recombinant; tags: N-terminal GST; dsDNA, one strand shown
Sequence of ETV5 (P41161 whole entry): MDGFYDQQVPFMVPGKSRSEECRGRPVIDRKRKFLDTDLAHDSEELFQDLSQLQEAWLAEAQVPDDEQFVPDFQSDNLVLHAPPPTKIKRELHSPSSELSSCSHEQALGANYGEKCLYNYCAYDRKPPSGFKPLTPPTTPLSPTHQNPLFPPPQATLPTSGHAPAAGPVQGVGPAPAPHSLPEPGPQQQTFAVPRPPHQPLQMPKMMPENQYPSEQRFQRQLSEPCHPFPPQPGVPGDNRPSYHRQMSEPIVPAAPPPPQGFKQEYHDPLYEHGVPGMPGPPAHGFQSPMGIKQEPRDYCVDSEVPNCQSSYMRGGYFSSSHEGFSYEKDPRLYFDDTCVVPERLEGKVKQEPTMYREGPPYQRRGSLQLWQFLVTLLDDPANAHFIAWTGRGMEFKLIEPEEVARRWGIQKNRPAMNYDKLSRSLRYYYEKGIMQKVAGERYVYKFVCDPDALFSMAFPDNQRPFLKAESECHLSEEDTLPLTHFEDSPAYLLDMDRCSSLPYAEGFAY
How it was run: as §1

[3] = molecular target: HSF1 (Homo sapiens, UniProt Q00613 1-529); settings: protein: recombinant; tags: N-terminal GST; chain copies: 3; dsDNA, one strand shown
Sequence of HSF1 (Q00613 whole entry): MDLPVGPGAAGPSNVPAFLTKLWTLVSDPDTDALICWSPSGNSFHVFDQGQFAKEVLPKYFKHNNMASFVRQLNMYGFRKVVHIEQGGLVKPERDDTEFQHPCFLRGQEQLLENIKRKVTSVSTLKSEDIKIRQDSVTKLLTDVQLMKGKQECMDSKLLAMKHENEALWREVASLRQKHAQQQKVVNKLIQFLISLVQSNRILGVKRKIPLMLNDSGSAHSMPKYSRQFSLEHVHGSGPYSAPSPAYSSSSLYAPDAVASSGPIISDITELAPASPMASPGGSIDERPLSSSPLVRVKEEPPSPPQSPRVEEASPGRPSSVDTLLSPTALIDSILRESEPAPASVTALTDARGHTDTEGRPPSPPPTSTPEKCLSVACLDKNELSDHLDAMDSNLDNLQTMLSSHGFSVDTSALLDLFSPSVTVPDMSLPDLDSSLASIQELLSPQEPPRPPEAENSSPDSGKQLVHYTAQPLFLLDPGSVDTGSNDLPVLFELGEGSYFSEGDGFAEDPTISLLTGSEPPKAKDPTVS
How it was run: as §1

[4] = molecular target: T2, SPIC (Homo sapiens, UniProt Q8N5J4 1-248); settings: protein: recombinant; tags: N-terminal GST; dsDNA, one strand shown
T2 sequence: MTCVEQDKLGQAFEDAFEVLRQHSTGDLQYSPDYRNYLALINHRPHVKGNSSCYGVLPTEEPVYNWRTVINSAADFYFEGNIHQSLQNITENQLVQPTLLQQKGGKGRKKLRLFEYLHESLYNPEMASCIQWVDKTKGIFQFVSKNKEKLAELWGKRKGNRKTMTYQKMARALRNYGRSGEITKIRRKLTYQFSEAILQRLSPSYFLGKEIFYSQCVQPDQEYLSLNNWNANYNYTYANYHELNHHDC
How it was run: as §1

[5] = molecular target: ELF4 (Homo sapiens, UniProt Q99607 1-663); settings: protein: recombinant; tags: N-terminal GST; dsDNA, one strand shown
Sequence of ELF4 (Q99607 whole entry): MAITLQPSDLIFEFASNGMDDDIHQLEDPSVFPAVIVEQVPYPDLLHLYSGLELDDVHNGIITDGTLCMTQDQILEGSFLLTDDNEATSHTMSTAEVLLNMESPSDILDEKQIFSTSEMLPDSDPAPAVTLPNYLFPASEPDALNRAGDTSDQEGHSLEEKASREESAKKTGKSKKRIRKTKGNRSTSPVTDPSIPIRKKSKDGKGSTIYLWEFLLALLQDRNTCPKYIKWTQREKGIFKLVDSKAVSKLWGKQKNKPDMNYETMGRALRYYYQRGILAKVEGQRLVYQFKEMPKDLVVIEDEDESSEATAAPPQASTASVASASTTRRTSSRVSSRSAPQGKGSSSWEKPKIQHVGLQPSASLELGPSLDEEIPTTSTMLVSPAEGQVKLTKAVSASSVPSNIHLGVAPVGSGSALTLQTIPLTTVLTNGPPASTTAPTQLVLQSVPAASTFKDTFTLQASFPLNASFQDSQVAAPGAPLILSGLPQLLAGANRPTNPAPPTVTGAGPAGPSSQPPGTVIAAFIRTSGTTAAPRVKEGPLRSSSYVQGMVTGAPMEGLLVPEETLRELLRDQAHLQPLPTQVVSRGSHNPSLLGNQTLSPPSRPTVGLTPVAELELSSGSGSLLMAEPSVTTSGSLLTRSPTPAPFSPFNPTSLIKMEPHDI
How it was run: as §1

[6] = molecular target: T3, ELK4 (Homo sapiens, UniProt P28324-2 1-405); settings: protein: recombinant; tags: N-terminal GST; dsDNA, one strand shown
T3 sequence: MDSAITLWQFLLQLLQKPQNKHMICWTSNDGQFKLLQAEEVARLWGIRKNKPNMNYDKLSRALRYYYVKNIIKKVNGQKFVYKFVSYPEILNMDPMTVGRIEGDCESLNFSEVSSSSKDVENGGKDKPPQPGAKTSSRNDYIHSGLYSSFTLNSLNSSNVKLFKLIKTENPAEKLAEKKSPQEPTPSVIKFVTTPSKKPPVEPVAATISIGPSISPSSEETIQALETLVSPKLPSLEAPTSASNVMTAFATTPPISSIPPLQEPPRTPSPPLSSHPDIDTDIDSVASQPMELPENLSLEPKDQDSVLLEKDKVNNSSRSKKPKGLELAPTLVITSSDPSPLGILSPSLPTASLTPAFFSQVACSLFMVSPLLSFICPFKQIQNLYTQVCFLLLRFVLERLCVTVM
How it was run: as §1

[7] = molecular target: T4, ETV2 (Homo sapiens, UniProt O00321 1-342); settings: protein: recombinant; tags: N-terminal GST; dsDNA, one strand shown
T4 sequence: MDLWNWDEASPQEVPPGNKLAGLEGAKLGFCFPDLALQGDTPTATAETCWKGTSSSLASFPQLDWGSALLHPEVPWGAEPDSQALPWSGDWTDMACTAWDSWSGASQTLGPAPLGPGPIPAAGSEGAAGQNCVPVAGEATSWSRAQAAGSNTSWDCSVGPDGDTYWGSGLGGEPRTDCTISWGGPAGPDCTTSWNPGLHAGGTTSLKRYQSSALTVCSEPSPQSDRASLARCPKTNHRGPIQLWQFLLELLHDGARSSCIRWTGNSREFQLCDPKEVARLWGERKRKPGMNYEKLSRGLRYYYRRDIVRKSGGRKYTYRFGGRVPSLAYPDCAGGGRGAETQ
How it was run: as §1

[8] = molecular target: T5, ELF3 (Homo sapiens, UniProt P78545 1-371); settings: protein: recombinant; tags: N-terminal GST; dsDNA, one strand shown
T5 sequence: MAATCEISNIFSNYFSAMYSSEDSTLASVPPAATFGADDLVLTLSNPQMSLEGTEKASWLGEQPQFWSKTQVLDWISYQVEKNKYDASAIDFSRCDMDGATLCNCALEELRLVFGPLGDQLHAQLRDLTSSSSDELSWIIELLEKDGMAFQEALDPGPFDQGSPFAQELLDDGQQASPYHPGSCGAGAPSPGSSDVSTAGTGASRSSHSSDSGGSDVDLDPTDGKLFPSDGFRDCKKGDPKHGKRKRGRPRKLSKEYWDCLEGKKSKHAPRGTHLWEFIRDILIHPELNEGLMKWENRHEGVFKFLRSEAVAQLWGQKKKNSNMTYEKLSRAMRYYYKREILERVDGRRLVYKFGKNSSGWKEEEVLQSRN
How it was run: as §1

[9] = molecular target: CRX (Homo sapiens, UniProt O43186 1-299); settings: protein: recombinant; tags: N-terminal GST; dsDNA, one strand shown
Sequence of CRX (O43186 whole entry): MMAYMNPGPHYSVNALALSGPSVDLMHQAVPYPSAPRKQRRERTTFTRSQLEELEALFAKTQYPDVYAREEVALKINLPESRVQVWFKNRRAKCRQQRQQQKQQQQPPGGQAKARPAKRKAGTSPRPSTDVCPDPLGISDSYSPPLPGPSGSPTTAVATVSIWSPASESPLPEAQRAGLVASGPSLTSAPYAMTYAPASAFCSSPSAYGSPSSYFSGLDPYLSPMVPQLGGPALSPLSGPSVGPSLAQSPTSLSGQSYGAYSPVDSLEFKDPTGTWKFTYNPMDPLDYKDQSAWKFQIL
How it was run: as §1

[10] = molecular target: ETV1 (Homo sapiens, UniProt P50549 1-477); settings: protein: recombinant; tags: N-terminal GST; dsDNA, one strand shown
Sequence of ETV1 (P50549 whole entry): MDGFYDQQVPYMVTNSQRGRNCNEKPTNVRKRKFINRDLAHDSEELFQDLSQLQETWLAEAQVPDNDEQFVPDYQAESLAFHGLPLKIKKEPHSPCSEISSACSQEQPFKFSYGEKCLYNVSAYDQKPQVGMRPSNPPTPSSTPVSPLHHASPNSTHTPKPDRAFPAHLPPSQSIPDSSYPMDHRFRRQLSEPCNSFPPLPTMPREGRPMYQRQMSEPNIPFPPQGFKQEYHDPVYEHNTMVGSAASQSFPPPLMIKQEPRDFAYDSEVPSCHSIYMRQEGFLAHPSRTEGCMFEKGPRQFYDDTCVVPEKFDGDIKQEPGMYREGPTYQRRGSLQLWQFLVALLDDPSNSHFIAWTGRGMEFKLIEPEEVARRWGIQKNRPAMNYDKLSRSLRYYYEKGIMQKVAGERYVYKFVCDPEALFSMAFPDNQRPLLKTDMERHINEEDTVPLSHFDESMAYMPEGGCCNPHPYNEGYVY
How it was run: as §1

[11] = molecular target: T6, ERF (Homo sapiens, UniProt P50548 1-548); settings: protein: recombinant; tags: N-terminal GST; dsDNA, one strand shown
T6 sequence: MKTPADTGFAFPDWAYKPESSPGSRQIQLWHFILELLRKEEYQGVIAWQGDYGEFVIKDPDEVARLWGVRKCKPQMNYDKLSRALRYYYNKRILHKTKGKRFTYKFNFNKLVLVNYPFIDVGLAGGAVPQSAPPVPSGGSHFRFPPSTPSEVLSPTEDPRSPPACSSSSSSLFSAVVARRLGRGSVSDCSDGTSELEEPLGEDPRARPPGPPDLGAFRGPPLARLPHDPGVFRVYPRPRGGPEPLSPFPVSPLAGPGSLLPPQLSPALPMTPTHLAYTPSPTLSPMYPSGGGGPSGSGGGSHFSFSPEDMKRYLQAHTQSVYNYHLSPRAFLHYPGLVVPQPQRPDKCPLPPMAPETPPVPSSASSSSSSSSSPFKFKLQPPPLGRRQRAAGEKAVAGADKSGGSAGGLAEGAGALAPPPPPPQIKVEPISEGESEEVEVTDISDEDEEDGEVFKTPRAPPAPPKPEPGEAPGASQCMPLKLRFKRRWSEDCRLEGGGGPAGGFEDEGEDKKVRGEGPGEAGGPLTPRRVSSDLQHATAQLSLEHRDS
How it was run: as §1

[12] = molecular target: T7, ETV3L (Homo sapiens, UniProt Q6ZN32 1-361); settings: protein: recombinant; tags: N-terminal GST; dsDNA, one strand shown
T7 sequence: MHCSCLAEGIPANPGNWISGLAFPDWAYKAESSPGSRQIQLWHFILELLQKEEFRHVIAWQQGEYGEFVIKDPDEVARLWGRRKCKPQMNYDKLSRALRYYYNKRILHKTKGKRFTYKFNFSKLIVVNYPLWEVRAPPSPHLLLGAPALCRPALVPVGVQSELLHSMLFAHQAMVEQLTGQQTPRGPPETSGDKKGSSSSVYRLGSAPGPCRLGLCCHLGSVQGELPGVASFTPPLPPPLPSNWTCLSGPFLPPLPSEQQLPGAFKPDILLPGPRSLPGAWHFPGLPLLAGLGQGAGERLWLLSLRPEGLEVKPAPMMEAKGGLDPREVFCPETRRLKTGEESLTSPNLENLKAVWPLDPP
How it was run: as §1

[13] = molecular target: T8, ETS2 (Homo sapiens, UniProt P15036 1-469); settings: protein: recombinant; tags: N-terminal GST; dsDNA, one strand shown
T8 sequence: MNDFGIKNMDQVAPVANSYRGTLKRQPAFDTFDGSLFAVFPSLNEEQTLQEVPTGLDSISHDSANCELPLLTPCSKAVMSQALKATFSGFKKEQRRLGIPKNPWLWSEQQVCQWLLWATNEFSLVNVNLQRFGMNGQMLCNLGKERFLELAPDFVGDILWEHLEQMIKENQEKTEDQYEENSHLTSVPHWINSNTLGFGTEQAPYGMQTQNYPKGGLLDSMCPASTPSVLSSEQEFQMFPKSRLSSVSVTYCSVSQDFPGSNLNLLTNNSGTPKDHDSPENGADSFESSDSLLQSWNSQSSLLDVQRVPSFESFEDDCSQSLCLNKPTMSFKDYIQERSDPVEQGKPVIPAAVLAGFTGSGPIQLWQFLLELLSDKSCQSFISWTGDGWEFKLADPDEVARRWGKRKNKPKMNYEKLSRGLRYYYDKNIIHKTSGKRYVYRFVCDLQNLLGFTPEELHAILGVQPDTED
How it was run: as §1

[14] = molecular target: T9, SPDEF (Homo sapiens, UniProt O95238 1-335); settings: protein: recombinant; tags: N-terminal GST; dsDNA, one strand shown
T9 sequence: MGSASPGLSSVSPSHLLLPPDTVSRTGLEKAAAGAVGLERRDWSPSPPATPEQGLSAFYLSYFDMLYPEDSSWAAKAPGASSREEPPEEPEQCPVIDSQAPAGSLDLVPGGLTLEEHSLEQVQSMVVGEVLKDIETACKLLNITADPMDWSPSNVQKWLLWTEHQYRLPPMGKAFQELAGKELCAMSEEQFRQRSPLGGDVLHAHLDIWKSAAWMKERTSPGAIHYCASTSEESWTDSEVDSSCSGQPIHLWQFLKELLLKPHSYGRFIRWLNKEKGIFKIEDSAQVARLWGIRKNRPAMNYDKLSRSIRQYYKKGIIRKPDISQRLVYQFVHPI
How it was run: as §1

[15] = molecular target: T10, ETV7 (Homo sapiens, UniProt Q9Y603 1-341); settings: protein: recombinant; tags: N-terminal GST; dsDNA, one strand shown
T10 sequence: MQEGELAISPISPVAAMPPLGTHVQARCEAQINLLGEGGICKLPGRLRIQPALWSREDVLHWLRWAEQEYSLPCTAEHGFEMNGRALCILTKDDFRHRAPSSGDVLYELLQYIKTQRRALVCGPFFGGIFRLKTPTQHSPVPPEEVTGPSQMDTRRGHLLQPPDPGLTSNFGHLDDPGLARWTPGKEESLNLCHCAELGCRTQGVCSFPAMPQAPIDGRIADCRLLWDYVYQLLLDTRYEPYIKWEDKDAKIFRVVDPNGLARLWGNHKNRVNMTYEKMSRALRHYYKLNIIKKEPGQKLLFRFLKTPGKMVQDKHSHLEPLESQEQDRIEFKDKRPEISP
How it was run: as §1

[16] = molecular target: T11, ELF5 (Homo sapiens, UniProt Q9UKW6-2 1-255); settings: protein: recombinant; tags: N-terminal GST; dsDNA, one strand shown
T11 sequence: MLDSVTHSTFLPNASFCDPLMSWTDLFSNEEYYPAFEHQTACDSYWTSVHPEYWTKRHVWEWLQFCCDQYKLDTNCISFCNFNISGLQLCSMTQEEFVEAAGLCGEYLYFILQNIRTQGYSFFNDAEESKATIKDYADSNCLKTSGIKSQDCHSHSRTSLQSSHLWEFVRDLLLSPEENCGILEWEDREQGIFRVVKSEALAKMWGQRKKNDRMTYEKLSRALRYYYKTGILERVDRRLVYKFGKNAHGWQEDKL
How it was run: as §1

[17] = molecular target: T12, ETV3 (Homo sapiens, UniProt P41162-2 1-143); settings: protein: recombinant; tags: N-terminal GST; dsDNA, one strand shown
T12 sequence: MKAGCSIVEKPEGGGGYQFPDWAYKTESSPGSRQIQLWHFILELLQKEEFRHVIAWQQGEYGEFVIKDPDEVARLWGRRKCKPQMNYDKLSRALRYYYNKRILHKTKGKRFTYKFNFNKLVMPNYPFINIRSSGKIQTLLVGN
How it was run: as §1

[18] = molecular target: ETV6 (Homo sapiens, UniProt P41212 1-452); settings: protein: recombinant; tags: N-terminal GST; dsDNA, one strand shown
Sequence of ETV6 (P41212 whole entry): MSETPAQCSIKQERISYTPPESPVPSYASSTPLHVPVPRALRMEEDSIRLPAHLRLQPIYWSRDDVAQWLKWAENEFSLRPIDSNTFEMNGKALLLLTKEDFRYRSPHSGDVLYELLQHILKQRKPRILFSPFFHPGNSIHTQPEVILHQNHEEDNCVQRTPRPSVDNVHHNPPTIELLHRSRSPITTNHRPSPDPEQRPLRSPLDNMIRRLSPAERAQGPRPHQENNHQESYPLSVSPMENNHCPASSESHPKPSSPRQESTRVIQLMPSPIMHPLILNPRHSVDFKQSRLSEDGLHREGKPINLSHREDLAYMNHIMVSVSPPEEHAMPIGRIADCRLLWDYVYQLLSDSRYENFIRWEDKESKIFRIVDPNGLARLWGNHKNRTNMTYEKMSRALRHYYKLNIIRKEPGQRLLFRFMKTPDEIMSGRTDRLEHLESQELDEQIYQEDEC
How it was run: as §1

CTCTTA
binding signal [1]: 1.34 fold enrichment (6-mer frequency, TF over GST control) | binding signal [2]: 1.41 fold enrichment (6-mer frequency, TF over GST control) | binding signal [3]: 1.52 fold enrichment (6-mer frequency, TF over GST control) | binding signal [4]: 1.4 fold enrichment (6-mer frequency, TF over GST control) | binding signal [5]: 1.32 fold enrichment (6-mer frequency, TF over GST control) | binding signal [6]: 1.34 fold enrichment (6-mer frequency, TF over GST control) | binding signal [7]: 1.49 fold enrichment (6-mer frequency, TF over GST control) | binding signal [8]: 1.27 fold enrichment (6-mer frequency, TF over GST control) | binding signal [9]: 2.2 fold enrichment (6-mer frequency, TF over GST control) | binding signal [10]: 1.38 fold enrichment (6-mer frequency, TF over GST control) | binding signal [11]: 1.45 fold enrichment (6-mer frequency, TF over GST control) | binding signal [12]: 1.5 fold enrichment (6-mer frequency, TF over GST control) | binding signal [13]: 1.33 fold enrichment (6-mer frequency, TF over GST control) | binding signal [14]: 1.24 fold enrichment (6-mer frequency, TF over GST control) | binding signal [15]: 1.28 fold enrichment (6-mer frequency, TF over GST control) | binding signal [16]: 1.31 fold enrichment (6-mer frequency, TF over GST control) | binding signal [17]: 1.38 fold enrichment (6-mer frequency, TF over GST control) | binding signal [18]: 1.39 fold enrichment (6-mer frequency, TF over GST control)
